Entries with a potency or affinity are not part of this list. Activity calls are given as the source filed them.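 Rule for the calls: active = signal-lowering compounds whose fitted half-maximal concentration is at or below twice the top tested dose in every run; inconclusive = runs disagree, flat 30 to 70% inhibition, or poor curve fit; inactive = the rest.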
What follows are molecules tested against Protein S100-A4 (Homo sapiens) (UniProt P26447) (assay: S100A4-myosin IIA binding inhibitor potency, dose response, biochemical, fluorescence polarization, cherry-picked hits (AID 687001)). Conditions: FP, S100A4/TAMRA-myosin IIA peptide binding; series mostly up to 11 µM.
Chain of Protein S100-A4 (Homo sapiens) (P26447 whole entry, looked up): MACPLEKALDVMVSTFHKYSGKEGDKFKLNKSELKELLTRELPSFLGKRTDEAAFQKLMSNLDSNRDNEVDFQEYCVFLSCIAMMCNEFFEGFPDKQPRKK

Structure (SMILES)	outcome
CCCNC(=O)[C@@H]1[C@@H](CO)[C@@H]2Cn3c(cccc3=O)[C@@H]2N1C(=O)C1CCC1	inactive
CCCNC(=O)Nc1ccc2c(c1)OC[C@@H](C)N(C(=O)C1CC1)C[C@H](C)[C@@H](OC)CN(C)C2=O	inactive
COc1ccccc1NC(=O)N[C@H]1CC[C@H](CCNS(=O)(=O)c2ccc(Cl)cc2)O[C@H]1CO	inactive
O=c1[nH][nH]c(=O)c2nc(Nc3ccccc3)ncc12	inactive
COc1cc(S(=O)(=O)NCc2ccccn2)ccc1Cl	inactive
CCN(CC(=O)Nc1c(F)cccc1F)C(=O)c1ccc(OC)c(S(=O)(=O)NC2CCCC2)c1	inactive
Cn1cc(SCC(=O)NC2CCCC2)c2ccccc21	inactive
Cc1cccc(-c2oc3ccc(-c4ccc5c(c4)OCO5)cc3c2-c2ccc(OC3CCCCO3)cc2)c1 (centres undefined)	inactive
COc1cc(O)c(C(=O)O)c(CCc2ccccc2)c1	inactive
Cc1ccc(CNC(=O)c2[nH]c(C(F)(F)F)nc2-c2ccccc2)cc1	inactive
C=C[C@@H]1c2ccccc2N(S(=O)(=O)c2ccc(C)cc2)[C@H](c2ccccc2C(F)(F)F)C1(C#N)C#N	inactive
Cc1cc(=O)n2nc(N3CCC(C(=O)NCc4ccccc4)CC3)sc2n1	inactive
CC(C)C(=O)Nc1ccc2c(c1)C(=O)N(C)[C@H]1CC[C@H](CC(=O)Nc3cccc(F)c3)O[C@@H]1CO2	inactive
CCCCn1c(N)c(N(CC(C)C)C(=O)COc2cc(C)ccc2Cl)c(=O)[nH]c1=O	inactive
Cc1ccc([N+](=O)[O-])cc1N=Nc1c(C)[nH]n(C(N)=S)c1=O	inactive
CCCCNS(=O)(=O)c1ccc2nc(-c3cccnc3)cc(C(=O)NC(C)CC)c2c1 (centres undefined)	inactive
CCOc1cc(/C=N/NC(=O)c2ccc(N(C)S(=O)(=O)c3ccccc3)cc2)ccc1OC	inactive
CCCCNC(=O)CNC(=S)N(CCCN1CCOCC1)Cc1cccs1	inactive
CO[C@H]1CN(C)C(=O)c2ccc(NC(=O)c3ccccc3F)cc2OC[C@H](C)NC[C@@H]1C	inactive
O=C(NNC(=O)c1ccccc1F)c1cccc(-n2cccc2)c1	inactive

Structure (SMILES)	outcome
Cc1ccc(S(=O)(=O)Nc2ccc3c(c2)C(=O)N([C@H](C)CO)C[C@@H](C)[C@@H](CN(C)C(=O)NC(C)C)OCCCC[C@@H](C)O3)cc1	inactive
CN(C)C(CNC(=O)CCc1nc2cc(Cl)ccc2n(Cc2ccccc2)c1=O)c1ccccc1 (centres undefined)	inactive
C[C@H]1CN([C@@H](C)CO)C(=O)c2cccc(NC(=O)C3CC3)c2O[C@@H]1CN(C)Cc1ccc2c(c1)OCO2	inactive
Oc1ccc(-c2cc(-c3ccc(O)cc3)nc(-c3ccccc3)n2)cc1	inactive
S=c1[nH]c(-c2ccccc2)cn1-c1ccccc1	inactive
CCc1ccc(C(=O)NNC(=O)c2cccc(N3C(=O)CCC3=O)c2)cc1	inactive
CCOC(=O)C1(C)CCCN1C(=O)c1ccc(C(F)(F)F)nc1C (centres undefined)	inactive
CC(C)NC(=O)Nc1ccc2c(c1)C(=O)N([C@H](C)CO)C[C@@H](C)[C@H](CN(C)S(=O)(=O)c1ccccc1)OCCCC[C@@H](C)O2	inactive
CC(C)(C)C1CCSC2=NCCC[C@]2(c2ccccc2)C1 (some centres undefined)	inactive
CCCc1cc(C(=O)Nc2cccc3ccccc23)n(C)n1	inactive
CC(=O)N1c2ccc(S(=O)(=O)N3CCC(C(=O)Nc4ncccc4C)CC3)cc2CC1C (centres undefined)	inactive
Cc1cc2cc(C#N)c(N3CCOCC3)nc2cc1Cl	inactive
C[C@@H]1CN([C@@H](C)CO)S(=O)(=O)c2ccc(-c3ccccc3)cc2O[C@H]1CN(C)Cc1cccc(F)c1	inactive
Cc1noc(C)c1S(=O)(=O)N(C)C[C@H]1Oc2ccc(N(C)C)cc2CC(=O)N([C@H](C)CO)C[C@H]1C	inactive
N#C[C@@H]1[C@H](c2ccccc2-c2cccc(F)c2)[C@@H](CO)N1C(=O)C1CC1	inactive
CCCc1cn(CC[C@@H]2CC[C@H](NS(=O)(=O)c3ccccc3Cl)[C@@H](CO)O2)nn1	inactive
Cc1ccc(S(=O)(=O)N(C)C[C@H]2Oc3ccc(NC(=O)Nc4ccccc4)cc3C(=O)N([C@@H](C)CO)C[C@H]2C)cc1	inactive
Cn1c(=O)oc2cc(S(=O)(=O)NCc3ccc(Cl)cc3)ccc21	inactive
O=C(C[C@H]1C=C[C@H](NC(=O)c2ccc(F)cc2)[C@H](CO)O1)NCc1ccncn1	inactive

— PubChem BioAssay AID687001 (Broad Institute, 2013)
